From PubChem BioAssay
Sampled rows, rich in hits. Any-hit rate of the full collection: about 27%.
CYP2C19 act = increases human CYP2C19 enzyme activity. P33261. recombinant CYP2C19, luciferin-H EGE luminescence; active compounds read high; 0 = fully inhibited enzyme, 1 = untreated enzyme. activation factor at 5 µM. 96,000 tested, under 10 active. AID 1025;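 active means activation factor of at least 2 at 5 µM in the primary screen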;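 further: 0 = wells with 2.5 mM tranylcypromine and 1 = vehicle-only wells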
CYP2C19 inhib = human CYP2C19 inhibition; P33261; CYP2C19 Supersomes, luciferin-H EGE luminescence, 30 min; inhibition, % at 5 µM; 96,000 tested, 21% active;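 active means CYP2C19 inhibition above a set limit at 5 µM in the primary screen, cut at about 50% in these data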;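 further: plate controls were negative control wells for no effect and 2.5 mM tranylcypromine positive control for full effect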
CYP2C9 act = CYP2C9 (human) activation. activation factor at 5 µM. recombinant CYP2C9, luciferin-H conversion, luminescence; active compounds read high; factor 1 = untreated enzyme, 0 = blocked. P11712. 96,000 tested, 1.4% active;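 active means activation factor of 2 or more for CYP2C9 at a 5 µM dose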;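 further: 0 = sulfaphenazole-blocked wells and 1 = vehicle-only wells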
CYP2C9 inh = inhibitors of human CYP2C9. P11712. CYP2C9 Supersomes, luciferin-H conversion, luminescence. inhibition, % at 5 µM. 96,000 tested, 20% active. AID 777;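 active means blocking of liver enzyme CYP2C9 beyond about 50% at 5 µM, limit read from the data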
Cav3 T inh = human Cav3.2 channel inhibition, primary screen | AID 449739 | B-score at 10 µM | O95180 | 100,000 tested, 4% active | Cav3.2-expressing cells, Fluo-4 calcium fluorescence FDSS; active compounds read low;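 active means single-dose well whose peak fluorescence ratio is a statistical outlier from its plate by either plate-standardised score or position-corrected B-score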
An asterisk follows results filed as active; . = no result given.

SMILES	CYP2C19 act	CYP2C19 inhib	CYP2C9 act	CYP2C9 inh	Cav3 T inh
CCC(=NCc1ccc(F)cc1)c1c(O)n(C)c(=O)n(C)c1=O	0.2	84.3*	0.3	66.6*	0.17
CNc1ccc2oc(C[C@H]3O[C@@]4(CC[C@H]3C)O[C@H]([C@H](C)C(=O)c3ccc[nH]3)[C@H](C)C[C@H]4C)nc2c1C(=O)O	.	.	.	.	4.36*
CCN1CCN(Cc2cc(Br)ccc2O)CC1	0.8	21.5	1.3	-32.7	0.0538
CCN1CCN(C(=O)COc2ccc3c(c2)C(=O)CC2(CCN(C(C)=O)CC2)O3)CC1	1	3.0	0.9	11.7	0.0221
Cc1ccc(S(=O)(=O)CC(C)(O)C(=O)Nc2cccc(C(F)(F)F)c2)cc1 (centres undefined)	0.5	47.9	0.8	17.1	0.347
N#CC1=C(N)Oc2c(c(=O)oc3ccccc23)C1c1cccnc1 (centres undefined)	1.1	-8.6	0.4	64.5*	-0.9
COC(=O)C(O)(c1ccc(N(C)S(=O)(=O)c2ccccc2)cc1)C(F)(F)F (centres undefined)	0.1	92.1*	0.1	87.8*	-0.858
CC(C)c1cccc(C(C)C)c1OCCn1ccnc1	0	99.2*	0.2	78.0*	-1.43
CCC1(c2ccc(N)cc2)CCC(=O)NC1=O (centres undefined)	.	.	.	.	0.333
c1ccc2c(c1)CNc1ccccc1O2	0.5	48.5	0.9	8.3	-0.544
Oc1ccc2c3c1O[C@H]1c4[nH]c5ccccc5c4C[C@@]4(O)C(C2)N(CC2CC2)CC[C@]314	.	.	.	.	-1.34
O=C(COc1ccc(Cl)cc1Cl)N1CCN(C/C=C/c2ccccc2)CC1	0.6	43.4	0.4	55.8*	-2.03
Oc1ccc(Br)cc1CN1CCN(c2ccccc2)CC1	0.8	23.5	0.4	63.6*	-1.48
C=CCN1C(=O)NC(=O)/C(=C/c2ccc(OC)c(CSc3ccccn3)c2)C1=O	0.5	52.1*	0.8	19.3	-0.00324
Cc1ccc2c(c1)CNc1ccccc1O2	0.3	71.3*	0.8	24.8	0.404
CCC(C)N1C(=O)NC(=O)C2(Cc3cc(C)ccc3N(C)C2)C1=O (centres undefined)	0.1	89.4*	0.3	69.7*	0.971
O=P(O)(O)C12CC3CC(CC(C3)C1)C2	0.6	44.6	0.4	62.3*	0.762
COC(=O)C1=C(c2cc3ccccc3o2)C[C@@H]2CC[C@H]1N2C(=O)NCCCOC(C)C	.	.	.	.	0.287
CC(=O)Nc1ccccc1C(=O)OCc1ccc(C(=O)c2ccccc2)cc1	0.6	38.5	0.3	71.6*	-1.52
Cn1c(O)c(C(=O)c2ccccc2F)c(=O)n(C)c1=O	1	-1.0	0.7	30.8	-0.0942
CC1CCN(S(=O)(=O)c2ccc(NN=C(C#N)C#N)cc2)CC1	1	3.5	0.1	93.5*	-8.41*
CCOC(=O)C(O)(c1ccc(N(CC)S(=O)(=O)c2ccc(C)cc2)cc1)C(F)(F)F (centres undefined)	0.6	43.8	0.3	68.6*	-6.15*
O=C(C1CCCN(S(=O)(=O)c2cccc3nsnc23)C1)N1CCC2(CC1)OCCO2 (centres undefined)	0.7	25.4	0.7	26.8	-0.386
COC(=O)CC1(CC(=O)OC)C(=O)NC(=O)NC1=O	1	-2.5	1.1	-6.4	0.0263
CN(C)c1ccc(C(=O)c2ccc(N(C)C)cc2)cc1	0.3	66.3*	2.2*	-115.5	-1.34
SMILES	CYP2C19 act	CYP2C19 inhib	CYP2C9 act	CYP2C9 inh	Cav3 T inh
CCCCN1C(=O)NC(=O)/C(=C/c2cnc(SC)nc2)C1=O	1	-0.8	1	1.0	-0.8
O=C(Nc1ccc(Br)cc1)c1nn(C23CC4CC(CC(C4)C2)C3)cc1Br	0.8	20.2	0.7	33.5	-3.37
Cc1ccc2c(c1)CC1(CN2C)C(=O)NC(=O)N(CCC2=CCCCC2)C1=O (centres undefined)	0.7	28.9	0.6	44.2	0.674
CC(c1ccccc1)n1cncc1C(=O)O (centres undefined)	.	.	.	.	-0.132
O=c1c2cc(Cl)cc(Cl)c2nc(CN2CCOCC2)n1-c1ccccc1F	0.6	42.1	0.8	20.4	0.294
COC(=O)C1=C(c2cccc(OC)c2OC)C[C@@H]2CC[C@H]1N2C(=O)NCc1ccc(C(F)(F)F)cc1	.	.	.	.	-0.638
COc1cc(CN2CCN(c3cc(C)ccc3C)CC2)ccc1O	0.4	55.9*	0.7	33.3	-2.86
CC1CN=C(NCc2ccccc2)S1 (centres undefined)	1	4.8	1.1	-6.1	-0.00496
CN1C(=O)N(C)C(=O)C2(Cc3c(ccc4ccccc34)N(C)C2)C1=O	0.3	65.7*	0.7	33.9	0.0565
COC(=O)C1=C(c2cc3ccccc3s2)C[C@@H]2CC[C@H]1N2C(=O)N1CCC(O)CC1	.	.	.	.	0.0548
COc1ccc(C(=O)CC2(CC(=O)c3ccc(OC)cc3)C(=O)N(C)C(=O)N(C)C2=O)cc1	1.1	-13.1	1.1	-7.7	0.228
O=P(c1ccccc1)(c1ccccc1)N1CCCCC1	0.7	29.3	0.6	37.6	-0.805
Cc1cc(C)n(CCOC(=O)C2C(C=C(Cl)Cl)C2(C)C)n1 (centres undefined)	0.1	91.8*	0.3	74.9*	-6.62*
CC(O)(CS(=O)(=O)c1ccccc1)C(=O)Nc1cccc(C(F)(F)F)c1 (centres undefined)	0.3	69.1*	1	4.8	0.0131
CC(N)C(=O)c1ccco1 (centres undefined)	1	1.1	0.9	8.7	.
CCOC(=O)N(C)c1ccc(C(O)(C(=O)OC)C(F)(F)F)cc1 (centres undefined)	.	.	.	.	0.461
O=C(c1cc2c(s1)CCCCCC2)N1CCC2(CC1)OCCO2	0	96.9*	0.3	72.8*	-1.09
Cc1cccc(C(=O)NC(Oc2ccccc2)C(Cl)(Cl)Cl)c1 (centres undefined)	0.7	30.4	0.8	17.3	-2.93
COc1ccc(OC)c(CC(=O)O)c1	1.1	-13.0	1.2	-15.3	0.115
CCn1c(O)c(C=NCCc2c[nH]c3ccccc23)c(=O)[nH]c1=O	1.1	-6.2	0.9	5.4	-0.0658
Cc1nc2cc(-c3ccccc3)nn2c(C)c1CCC(=O)N1CCC2(CC1)OCCO2	0.9	10.3	1	1.9	1.99
COc1cc2nc(N3CCN(C(=O)c4ccco4)CC3)nc(N)c2cc1OC	.	.	.	.	0.852
COc1ccccc1N1CCN(Cc2cc(C)c(C)cc2O)CC1	0.2	79.0*	2.1*	-110.3	.
CN1C(=O)/C(=C\c2ccc(N3CCCCC3)o2)C(=O)NC1=S	0.8	20.5	0.9	11.1	-4.83*
COc1ccc(CCNCc2ccncc2)cc1	0.1	90.3*	0.3	71.8*	0.843
CC(C)[C@]12O[C@H]1[C@@H]1O[C@]13[C@]1(O[C@H]1C[C@H]1C4=C(CC[C@@]13C)C(=O)OC4)[C@@H]2O	.	.	.	.	0.554
CCCCCCn1c(O)c(C=NC2CCCCC2N)c(=O)[nH]c1=O (centres undefined)	0.9	6.7	0.5	52.0*	-0.0381
C[N+]1(C)CCC(OC(=O)C(c2ccccc2)c2ccccc2)CC1	.	.	.	.	-4.37*
O=P(Nc1ccccc1)(Nc1ccccc1)Oc1cccc(Cl)c1	0.5	46.6	0.5	50.6*	-7.1*
Oc1c(Cl)cc(Cl)cc1CN1CCN(Cc2ccccc2)CC1	0.8	24.5	1	-2.3	0.062
